KCNQ2 block – inhibitors of rat KCNQ2 potassium channel. 1.1% of 310,000 active. B-score at 10 µM. CHO-K1 KCNQ2, FluxOR thallium flux, 20 min; stronger effect = lower value. O88943;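 active = fluorescence ratio B-score at most minus 3 library SDs, with starting brightness B-score within 2 library SDs, cut at about -5.5 in these data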
KCNQ2 enhance – potentiators of rat KCNQ2 potassium channel; O88943; CHO-K1 KCNQ2, FluxOR thallium flux fluorescence; stronger effect = higher value; B-score at 10 µM; 0.54% of 310,000 active;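 active = fluorescence ratio B-score at least 3 SD of library B-scores, with initial fluorescence B-score within 3 of them, cut at about 5.3 in these data; same plate scores as AID 2156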;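 also: B-score of peak minus minimum over baseline fluorescence ratio after K+ and Tl+ stimulus; positive B-score means potentiation of KCNQ2 with more thallium influx and brighter signal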
Active calls of the source: *; i = inactive; · = no result given. Most compounds without a hit are left out; they make up all but 1.6% or so of the library.

SMILES	KCNQ2 block	KCNQ2 enhance
O=C(O)c1ccc(Cl)c(S(=O)(=O)Nc2ccccc2Cc2ccccc2)c1	i	·
c1ccc(OCC2CCNCC2)nc1	i	0.3
Cc1ccc(C)c(NS(=O)(=O)c2cc(C(=O)Nc3ccccc3-c3ccccc3)ccc2C)c1	-6.2*	-6.2
COCCN(C(=O)Cc1cccs1)C(C(=O)NCc1ccc(OC)cc1)c1ccc(C)cc1 (centres undefined)	i	0.07
CSc1ccc(CN(C)C(=O)CNC(=O)c2ccc3c(c2)OCO3)cc1	i	0.11
COc1ccc(CN2CC(C(N)=O)Oc3ccccc32)cc1F (centres undefined)	i	·
c1ccc2c(c1)CCN(c1nc(CN3CCOCC3)nc3sc4c(c13)CCCC4)C2	i	·
CCOC(=O)N1CCN(Cc2c(O)ccc3ccccc23)CC1	i	·
O=C(Cn1nnc(-c2cccc(C(F)(F)F)c2)n1)N1CCCCCC1	i	12*
Brc1ccc(NCc2cccc3ccccc23)nc1	-6*	-6
COc1ccc(C)cc1NC(=O)C(Sc1nnnn1C)c1ccccc1 (centres undefined)	i	·
N#C/C(=C\c1ccc([N+](=O)[O-])cc1)C(=O)NCCCn1ccnc1	-5.6*	-5.6
O=C(CN1C(=O)CSc2ccc(S(=O)(=O)N3CCOCC3)cc21)NCCCN1CCc2ccccc2C1	i	·
COc1ccc(CC(=O)Nc2cccc(S(=O)(=O)N3CCCCCC3)c2)cc1OC	i	·
O=C(/C=C/c1ccc2c(c1)OCO2)NCCSCc1cccc(Cl)c1	i	·
COc1ccc(NC(=O)COC(=O)C2CCC2)cc1Cl	i	1.1
CN(CC(=O)Nc1ccccc1Br)C(=O)C(Cc1ccccc1)NC(=O)c1ccccc1 (centres undefined)	i	·
Cc1ccccc1CS(=O)(=O)c1nnc([C@H](CC(C)C)NC(=O)OC(C)(C)C)o1	-5.6*	-5.6
COc1ccccc1NC(=S)NCCc1ccc(Cl)cc1	-6.2*	-6.2
Nn1c(SCC(=O)N2CCCC2=O)nnc1-c1cccs1	i	·
CC(C)CN(/C=N/c1sc2c(c1C#N)CCCCC2)CC(C)C	-6.2*	-6.2
O=C(NC(Cc1ccccc1)C(=O)O)c1ccccc1 (centres undefined)	i	·
COC(=O)N[C@H](CC(C)=O)c1ccccc1	i	0.16
CCCCC(=Nc1ccccc1OC)C1=C(O)CC(c2ccccc2)CC1=O (centres undefined)	-6.5*	-6.5
COc1ccc(C(=O)CC(=O)C(=O)Nc2ccc(Cl)cc2)cc1	i	·
SMILES	KCNQ2 block	KCNQ2 enhance
Cc1ccc(NC(=O)c2ccc(OC(=O)c3ccco3)cc2)cc1	i	·
O=C(NC(=S)Nc1nc(-c2ccccc2)cs1)c1cccs1	i	7.9*
COc1ccccc1CN(C)C(=O)C(c1ccccc1)c1ccccc1	-5.6*	-5.6
O=C(NCc1cccnc1)/C(=C\c1ccc(-c2ccc(Br)cc2)o1)S(=O)(=O)c1ccccc1	i	·
Cc1ccc2nc(C)cc(C(=O)OCC(=O)Nc3c(C)n(C)n(-c4ccccc4)c3=O)c2c1	i	·
CCOP(=O)(c1ccccc1)c1nc(-c2ccccc2Cl)oc1N1CCCCC1 (centres undefined)	-5.6*	-5.6
CC(C)OC(=O)/C(=C\c1cccc2ccccc12)NC(=O)c1ccccc1	i	·
CN1CCN(S(=O)(=O)c2cccc(C(=O)Nc3ccccc3N3CCOCC3)c2)CC1	i	0.44
O=C(O)c1ccc(Nc2ncc([N+](=O)[O-])cc2[N+](=O)[O-])cc1	i	0.48
COc1cccc(C2C(C#N)=C(N)N(N(C)C)C3=C2C(=O)CC(C)(C)C3)c1OC (centres undefined)	i	1.6
CN(Cc1ccccc1)S(=O)(=O)c1csc(C(N)=O)c1	i	·
CCc1cc(C(=O)c2ccc(Br)cc2)c(NC(=O)CN(CC)CC)s1	-5.7*	-5.7
CCOC(=O)c1c(C)[nH]c(C(=O)NCCc2ccc(OC)c(OC)c2)c1C	i	0.37
Cc1cc(C)c(S(N)(=O)=O)c(C)c1N(C)S(=O)(=O)c1ccc(Cl)cc1	i	1.1
CC(=O)Nc1ccc(S(=O)(=O)N2CCN(C(=O)c3ncoc3-c3ccccc3C)CC2)cc1	i	·
COc1ccccc1N(Cc1ccccc1)S(=O)(=O)c1cccc(C(=O)Nc2cccc(C)n2)c1	-6.4*	-6.4
CCOC(=O)c1nnn2c1nc(Nc1cccc(C(F)(F)F)c1)c1ccccc12	i	·
COc1ccc(CCNC(=O)CSc2nc(=O)[nH]c3c2CCC3)cc1OC	i	0.03
COc1cccc(/C=N/NC(=O)CSc2nnc(C)n2-c2ccccc2)c1O	i	·
COc1cc(O)ccc1C(=O)CCc1ccc(O)cc1	i	2.8
O=C(Oc1ccccc1)c1cccc2cccc(C(=O)Oc3ccccc3)c12	-5.8*	-5.8
CCn1c(=O)c2cc(C(=O)N(C)c3cc(C)ccc3OC)sc2c2ccccc21	-6.4*	-6.4
Cc1ccccc1NS(=O)(=O)c1cc(C(=O)NCCSC2CCCCC2)ccc1C	-5.8*	-5.8
O=C(CNS(=O)(=O)c1ccc(Br)s1)NCCc1ccc(Cl)cc1	i	·
Cc1cc(NC(=O)C(C)SCC(=O)Nc2ccc(Br)cc2Br)no1 (centres undefined)	i	1.5
SMILES	KCNQ2 block	KCNQ2 enhance
NS(=O)(=O)c1ccc(CCNC(c2ccccc2)c2ccccc2)cc1	i	0.51
Cc1cccc(/C=N/NC(=O)c2c(-c3ccccc3)noc2C)c1O	i	·
Cc1ccc(S(=O)(=O)Oc2ccccc2/C=N/NC(N)=S)cc1	i	0.42
Cc1ccc(C)c(OC(C)C(=O)Nc2ccc(S(=O)(=O)Nc3nccs3)cc2)c1 (centres undefined)	i	·
Cc1cc(C)c(NC(=O)NC(=O)C(Cl)(Cl)Cl)c(C)c1	i	0.65
CCc1nc(Sc2nnnn2-c2ccccc2)c2c3c(sc2n1)CCCC3	-5.9*	-5.9
Cc1ccc(-n2nc(C)c3c(C)c(CCC(=O)Nc4ccc(CN5CCCC5)cc4)c(C)nc32)cc1	-7.9*	-7.9
Cc1n[nH]c(=O)c2c(NC(=O)COC(=O)Cc3ccc(Cl)cc3Cl)oc(C)c12	i	·
O=C(/C=C/c1ccc(Br)cc1)c1ccco1	i	·
O=C(CSCc1ccc(Cl)cc1)NCCSCc1ccco1	-6.4*	-6.4
CC1CCN(c2oc(Cc3cccc4ccccc34)nc2C#N)CC1	-5.9*	-5.9
C/C(CCC(C)C)=N\Nc1cc(C)c2ccccc2n1	-8.3*	-8.3
O=C1NC(=Nc2ccccc2Cl)S/C1=C\c1ccc(C(=O)O)cc1	i	·
Nc1ccc2nc(SCc3ccc([N+](=O)[O-])cc3)sc2c1	i	·
CCc1ccc(C(=O)CSc2n[nH]c(-c3ccncc3)n2)cc1	i	6.3*
COc1cc(C(C)=O)ccc1OCCCOc1cccc2cccnc12	i	0.87
Cc1ccc(N(C)S(=O)(=O)c2ccc(-c3cnc(C4CC4)o3)cc2)cc1	-9.5*	-9.5
Cc1ccc2c(C)nc(SC(C(=O)c3ccccc3)c3ccccc3)nc2c1 (centres undefined)	-6*	-6
O=C(CCc1nnc2ccc(N3CCOCC3)nn12)Nc1ccc(F)cc1F	i	0.03
CCc1ccc(S(=O)(=O)c2ccc(-n3nc(C)cc3N)cc2)cc1	i	0.92
CN(c1ccccc1)S(=O)(=O)c1cccc(NC(=O)CSc2nncn2C)c1	i	0.07
COc1ccc(C)cc1NS(=O)(=O)c1ccc2c(c1)CCN2C(C)=O	i	0.01
CCOc1ccc(C(C)NC(=O)c2cccs2)cc1OCC (centres undefined)	i	0.05

Screening results deposited in PubChem BioAssay by Johns Hopkins Ion Channel Center.
